Laboratory results as given in PubChem BioAssay (NCATS).
Records with an inconclusive call do not appear. The source made the active and inactive calls. The call rests on the fitted dose curve.

Experiments:
[1] = Primary qHTS for inhibitors of SARS-S pseudo-typed particle cell entry (AID 1479145); further: nearly all actives have a fitted effect of over 45% in size
[2] = Primary qHTS for Huh7 cytotoxicity: counterscreen for inhibitors of MERS-S pseudotyped particle cell entry (AID 1479147)
[3] = Primary qHTS for inhibitors of MERS-S pseudo-typed particle cell entry (AID 1479149); further: nearly all actives have a fitted effect of over 60% in size
[4] = Primary qHTS for Vero E6 cytotoxicity: counterscreen for inhibitors of SARS-S pseudo-typed particle cell entry (AID 1479150)

Measured: Potency

O=C(O)c1cc(N=Nc2ccc(O)c(C(=O)O)c2)ccc1O
inactive: all assays above

CCCCCCCCCCCCCCCC(=O)OC(C)C
inactive: all assays above

NC(=O)NC1NC(=O)NC1=O (stereo not given)
inactive: all assays above

Nc1ccc(S(N)(=O)=O)cc1
inactive: all assays above

CCc1cc(C(N)=S)ccn1
inactive: all assays above

O=S(=O)(O)c1ccc(O)cc1
inactive: all assays above

O=C(c1ccccc1)C(O)c1ccccc1 (stereo not given)
inactive: all assays above

Nc1nc(-c2ccccc2)c(Br)c(=O)[nH]1
inactive: all assays above

COC(=O)c1cc(Cl)ccc1NS(=O)(=O)C(F)(F)F
inactive: all assays above

Cc1ccccc1OCC(O)CO (stereo not given)
inactive: all assays above

CCCCOC(=O)c1ccc(N)cc1
inactive: all assays above

COc1cccc(OC)c1C(=O)N[C@@H]1C(=O)N2[C@@H]1SC(C)(C)[C@@H]2C(=O)O
inactive: all assays above

CCn1ccc(NS(=O)(=O)c2ccc(N)cc2)nc1=O
inactive: all assays above

CC(C)(C)C(=O)Oc1ccc(S(=O)(=O)Nc2ccccc2C(=O)NCC(=O)O)cc1
inactive: all assays above

CC(=O)SCC(CC(=O)c1ccc(C)cc1)C(=O)O (stereo not given)
inactive: all assays above
